The text below walks through data of PubChem BioAssay.

Molecules are shown by their SMILES. Unmarked numbers belong to inactive results. The source made the active and inactive calls. No stated cut-off is given here; in the data, active means fold change permeability below about 0.7 or above about 1.3; inactive means in between.

The nature of the assay: modulators of brain endothelial barrier permeability, primary screen, cell-based, FITC-avidin fluorescence, HTS (AID 1963498). Further: test concentration not given here. The conditions noted are these: actives lie on both sides.
For `CCCC(CCC)C(=O)O`, the fold change permeability is 1.1.

For the compound `Cc1cc(Cn2cnc3c2C[C@@H](C(=O)O)N(C(=O)C(c2ccccc2)c2ccccc2)C3)ccc1N`, the fold change permeability was 1.

With `Cc1[nH]c(=O)c(C#N)cc1-c1ccncc1`, the fold change permeability was 0.8.

`c1ccc2c(c1)CCC[C@H]2Nc1nc2ccccc2[nH]1`: the fold change permeability is 1.3 (active).

As for `C=CCN1CCc2cc(O)c(O)cc2C(c2ccccc2)C1` (centres undefined), the fold change permeability is 0.7 (active).

As to `CC(=O)C(C)=O`, the fold change permeability was 1.1.

For `COc1cc(C(O)C(=O)O)ccc1O` (centres undefined), the fold change permeability was 1.

For the compound `CNCCC=C1c2ccccc2CCc2ccccc21`, the fold change permeability is 1.

With `CN(C(=O)CCCOc1ccc2[nH]c(=O)ccc2c1)C1CCCCC1`, the fold change permeability was 0.9.

Regarding `Cc1c(C(=O)N2CCOc3ccc(-c4ccc(N)nc4)cc3C2)ccc(S(C)(=O)=O)c1F`, the fold change permeability is 1.2.

For the compound `CCCCS(=O)(=O)N[C@@H](Cc1ccc(OCCCCC2CCNCC2)cc1)C(=O)O`, the fold change permeability was 1.5 (active).

As to `O=c1[nH]ccc2c(O)cccc12`, the fold change permeability was 2.2 (active).

Take `CCCCC[C@H](CC(=O)NO)C(=O)N[C@H](C(=O)N1CCC[C@H]1CO)C(C)C`: the fold change permeability is 1.2.

As for `O=C(c1ccc(Br)cc1)N1CC2C3CCC(O3)C2C1` (centres undefined), the fold change permeability was 1.2.

As for `C/C(O)=C(\C#N)C(=O)Nc1ccc(C(F)(F)F)cc1`, the fold change permeability was 1.2.

With `COc1ccc(CC(C)NCC(O)c2ccc(O)c(NC=O)c2)cc1` (centres undefined), the fold change permeability was 0.9.

For `Cc1cc(O)c2c(c1)C(=O)c1cc(O)cc(O)c1C2=O`, the fold change permeability is 1.3 (active).

Regarding `CCN(CC)CCNC(=O)c1cc(S(C)(=O)=O)ccc1OC`, the fold change permeability was 0.9.

In the case of `CCN[C@H]1CN(CCCOC)S(=O)(=O)c2sc(S(N)(=O)=O)cc21`, the fold change permeability is 1.5 (active).

With `COc1cc(N2CCN(C)CC2)ccc1Nc1nccc(-c2cn(C)c3cnccc23)n1`, the fold change permeability is 1.2.

For `CCCOc1ccccc1-c1nc2n[nH]nc2c(=O)[nH]1`, the fold change permeability was 1.9 (active).

In the case of `Nc1nc2ccc(Cl)cc2c2nc(-c3ccco3)nn12`, the fold change permeability was 1.3 (active).

For the compound `NC(=O)NO`, the fold change permeability is 1.1.

For `O=S(=O)(c1cccc2c(Cl)cccc12)N1CCCNCC1`, the fold change permeability is 1.1.

As for `Nc1ccc(CCNc2ncnc3c2ncn3C2OC(CO)C(O)C2O)cc1` (centres undefined), the fold change permeability is 1.

As for `COc1ccc(S(=O)(=O)Nc2c(C)cc(C)cc2C)cc1`, the fold change permeability is 1.4 (active).

Turning to `CCCCN(Cc1ccccc1)C(=O)c1ccc(S(=O)(=O)Nc2ccccc2)cc1`, the fold change permeability was 1.8 (active).

As to `CC(CCc1ccc(O)cc1)NCCc1ccc(O)c(O)c1` (centres undefined), the fold change permeability is 1.2.

As for `Nc1ncnc2c1c(-c1cccc(OCc3ccccc3)c1)cn2C1CC(CN2CCC2)C1` (centres undefined), the fold change permeability is 1.1.

As for `NC(=O)CC[C@H](N)C(=O)O`, the fold change permeability was 0.8.

`CCCC(C)NC(=O)c1ccc(Cl)c(Cl)c1` (centres undefined): the fold change permeability was 1.2.

With `CN1CCN(C2=Nc3ccccc3Oc3ccc(Cl)cc32)CC1`, the fold change permeability is 1.3 (active).

With `Oc1ccccc1O`, the fold change permeability is 0.9.

Regarding `Nc1nc(N)c2nc(CNc3ccc(C(=O)N[C@@H](CCC(=O)O)C(=O)O)cc3)cnc2n1`, the fold change permeability was 0.9.

With `Nc1c(S(=O)(=O)O)cc(Nc2ccc(Nc3nc(Cl)nc(Nc4cccc(S(=O)(=O)O)c4)n3)c(S(=O)(=O)O)c2)c2c1C(=O)c1ccccc1C2=O`, the fold change permeability was 0.7 (active).

For the compound `Cn1cc(C(=O)OCC2CCN(CCNS(C)(=O)=O)CC2)c2ccccc21`, the fold change permeability was 1.

In the case of `O=c1[nH]c(=O)n([C@H]2C[C@H](O)[C@@H](CO)O2)cc1Br`, the fold change permeability is 1.

Turning to `CC(C)CN(C[C@@H](O)[C@H](Cc1ccccc1)NC(=O)O[C@H]1CO[C@H]2OCC[C@H]21)S(=O)(=O)c1ccc(N)cc1`, the fold change permeability is 1.4 (active).

Turning to `O=C1NC(=O)/C(=C/c2ccc(-c3ccc(F)cc3O)o2)S1`, the fold change permeability is 1.
